High-throughput results as filed in PubChem.
This is a sample that favours compounds with a hit; in the whole collection about 2.4% have one here.
D2 PAM-1 – positively modulates the human D2 dopamine receptor allosterically; HEK293 T-REx D2, calcium flux, EC20 dopamine potentiation; 340,000 tested, 0.34% active; potentiation, % at 10 µM; AID 485347;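 active = potentiation over 3 SD above the plate norm, cut at about 30% in these data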; also: 0% is about no effect
Target sequence (P14416 whole entry, looked up): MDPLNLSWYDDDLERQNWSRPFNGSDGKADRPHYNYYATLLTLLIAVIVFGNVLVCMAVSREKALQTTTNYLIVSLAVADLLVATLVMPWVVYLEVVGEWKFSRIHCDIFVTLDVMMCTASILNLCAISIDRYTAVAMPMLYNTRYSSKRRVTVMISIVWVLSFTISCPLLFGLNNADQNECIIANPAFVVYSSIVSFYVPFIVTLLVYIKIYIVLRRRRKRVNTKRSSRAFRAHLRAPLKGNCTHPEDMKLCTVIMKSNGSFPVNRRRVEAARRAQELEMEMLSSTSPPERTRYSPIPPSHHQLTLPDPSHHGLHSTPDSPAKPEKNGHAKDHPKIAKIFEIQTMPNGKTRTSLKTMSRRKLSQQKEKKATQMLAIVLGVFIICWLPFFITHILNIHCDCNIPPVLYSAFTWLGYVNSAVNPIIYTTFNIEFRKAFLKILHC
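Tetracycline-induced Hek293 Trex D2 cells, force-coupled to calcium, loaded with no-wash calcium dye. Compound added with 180 s kinetic read for agonism, then EC20 dopamine and a further 180 s read for potentiation.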
D2 ag-1 – D2 dopamine receptor (human) agonism. AID 485358. 340,000 tested, 0.53% active. activation, % at 2 µM. HEK293 T-REx D2 cells, calcium flux agonist mode. P14416;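 active = activation over 3 SD above normal in the single-dose calcium agonist read, cut at about 30% in these data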; also: 0% is about no effect
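Tetracycline-induced HEK293 T-REx cells with force-coupled D2 receptor, plated overnight at 30 C, loaded with no-wash calcium dye. After a 10 s baseline, compound was pin-added and calcium flux read kinetically for 180 s; calcium rises flagged agonists.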
D2 ag-2 – human D2 receptor agonism in beta-arrestin assay. P14416. DiscoveRx PathHunter D2 beta-arrestin, luminescence, 90 min; 100% = 57 uM dopamine signal. activation, % (test concentration not listed). 360,000 tested, 0.084% active; in the data active = activation above about 40%
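Agonist mode: compounds alone added to overnight-plated D2 PathHunter cells for 90 min at 37 C, with 57 uM final dopamine (EC100) defining full response. Beta-arrestin recruitment detected by chemiluminescent reagent, read after 1 h at ambient temperature.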
D2 antag – D2 dopamine receptor (human) antagonism. inhibition, % at 10 µM. HEK293 TREx D2 cells, calcium flux, dopamine EC80. P14416. AID 485344. 340,000 tested, 2% active; in the data active = inhibition above about 30%; inactive = below that, where a call was filed; also: 0% is about no effect
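Compounds are added to dye-loaded, induced HEK293 T-REx cells coupled to calcium release via D2; after a 3 min kinetic read an EC80 dopamine stimulus is given and fluorescence is recorded for 3 more min.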
D2 PAM-2 – positive allosteric modulators of human D2 dopamine receptor. P14416. DiscoveRx D2 beta-arrestin cells, luminescence, 90 min; 100% = 57 uM dopamine signal. potentiation, % (no concentration beside the values). 360,000 tested, 0.23% active; in the data active = potentiation above about 50%
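D2 cells co-treated with compound plus 50 nM dopamine (EC20) for 90 min at 37 deg C to detect potentiation. Beta-arrestin recruitment was read as enzyme-fragment luminescence after 1 h at ambient temperature. Full response was set by 57 uM dopamine.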
* marks the source's active call; other numbers are inactive results; ? = inconclusive; . = not tested or not shown.

SMILES	D2 PAM-1	D2 ag-1	D2 ag-2	D2 antag	D2 PAM-2
Clc1ccc2nc(C3CCN(Cc4ccccc4)CC3)[nH]c2c1	-18	-1	-1	53*	-18
Cc1ccc2c(c1)c1c(c(=O)n(-c3ccccc3C)c(=O)n1CC(=O)NCc1ccccc1)n2C	-1	0	.	.	.
COc1ccc(NC2=NCC(=O)N2c2ccccc2F)cc1	7	-1	-4	37*	-1
O=c1[nH]c(=S)[nH]cc1Oc1ccccc1	.	.	-4	.	-10
CN(C)c1ccc(CNC(=O)CCn2c(=O)c3cccn3c3ccc(F)cc32)cc1	4	-1	.	.	.
COc1cc(/C=N/NC(=O)c2cccc3ccccc23)cc(OC)c1O	3	0	7	3	7
CCC(CC)c1nnc(NC(=O)CS(=O)(=O)Cc2ccccc2)s1	.	.	0	.	9
OC(CCCN1CCCCC1)(c1ccccc1)c1ccccc1	-28	1	-6	80*	-25
O=C(c1ccco1)N1CCN(Cc2nnc(-c3ccccc3F)o2)CC1	35*	-2	2	-15	-2
COc1cccc(-c2ccc3ncnc(NCc4cccc(C)c4)c3c2)c1	-7	0	.	-5	.
c1ccc(Nc2ccccc2Nc2ccccn2)nc1	27	0	-1	34*	-10
CCOc1ccc(NC(=O)CCN2C(=O)CSc3ccccc32)cc1	-11	1	3	-9	-5
Cc1cccc(NC(=O)CCNS(=O)(=O)c2ccc3c(c2)CCCC(=O)N3)c1C	1	2	.	.	.
CCN(CC)S(=O)(=O)c1ccc(Cl)c(C(=O)Nc2ccc(Cl)cc2[N+](=O)[O-])c1	3	-1	12	-9	63*
Cc1ccc(Cl)cc1NC(=O)Cn1c(SCC(=O)NCc2ccccc2)nc2ccccc21	-2	.	.	.	.
O=C(CCNS(=O)(=O)c1ccc(Br)cc1)NC1CCN(Cc2ccccc2)CC1	.	.	-2	.	-43
Nc1cnccc1C(=O)O	-12	4	?	43*	?
Cc1ccc(Cl)cc1N1CCN(C(=O)COc2cc(=O)n(C)c3ccccc23)CC1	1	.	.	.	.
CC1CCC(NC(=O)CCNS(=O)(=O)c2ccccc2)CC1 (stereo unspecified)	-8	1	-2	12	2
Cc1cc(-c2ccc(C)c(S(=O)(=O)NCCC(C)N3CCCCCC3)c2)on1 (stereo unspecified)	3	-1	1	4	-8
COc1ccccc1N1CCN(CCCC(=O)c2ccc(F)cc2)CC1	-24	-1	-3	70*	-35
Cc1cccc(C(=O)Nc2ccc(O)c3c(=O)cc(-c4ccccc4Cl)oc23)c1	-3	0	-6	31*	-7
Nc1c2c(nc3ccn(-c4ccccc4)c(=O)c13)CCCCC2	-11	1	-1	6	-16
Cc1ccc(O)c(C=Nc2cc(C)ccc2O)c1	.	.	7	.	58*
Cc1ccc(NC(=O)CCS(=O)(=O)c2cc(Br)cc3c2N(C(=O)C2CC2)CC3)cc1	17	.	.	.	.
SMILES	D2 PAM-1	D2 ag-1	D2 ag-2	D2 antag	D2 PAM-2
O=C(CC1Nc2ccccc2NC1=O)NC1CCCCC1 (stereo unspecified)	-2	0	-1	1	-4
Cc1noc(-c2ccc(N3CCC(C)CC3)c([N+](=O)[O-])c2)n1	-7	-1	.	.	.
CC1(C)Cc2ccccc2-c2nnc(-c3ccc4ccccc4n3)n21	44*	0	1	0	-5
C=C(C)CSc1nc2c(c(=O)[nH]c(=O)n2C)n1CCC(C)C	34*	-1	-2	-4	-3
CC(C)(C)OC(=O)N1CCC[C@H]1C(=O)Nc1ccc(C#N)cc1	-7	0	-5	63*	-6
CCc1ccc(C(=O)c2cn(CC(=O)Nc3ccc4c(c3)OCCO4)c3ccc(C)cc3c2=O)cc1	-10	0	.	.	.
Oc1ccc(-c2nc(-c3ccc(O)c(O)c3)cs2)cc1	-5	3	14	-5	50*
Cc1ccsc1C(=O)C1CCCN(Cc2cc(F)ccc2-n2cccn2)C1 (stereo unspecified)	-17	2	-6	34*	-43
Cc1[nH]c2ccccc2c1C1C(c2ccccc2)=NN=C(C(C)C)N1O (stereo unspecified)	31*	0	1	6	12
O=[N+]([O-])c1ccc(N2CCCC2)cc1NC(c1ccccc1)c1ccccc1	1	0	0	30*	-3
Cc1ccc(NC(=O)CN2CCN(c3ccccn3)CC2)c(Cl)c1	2	0	-6	-16	-5
CCc1cccc(C)c1NC(=O)CN1CCCN(Cc2ccccc2Cl)S1(=O)=O	-2	0	.	.	.
Cc1c(NC(=O)c2cccc(NC(=O)Cc3ccc(Cl)cc3)c2)c(=O)n(-c2ccccc2)n1C	1	0	-2	33*	-1
CCc1ccc(NC(=O)CSc2ncc(S(=O)(=O)c3cc(C)ccc3C)c(=O)[nH]2)cc1	16	0	.	.	.
c1ccc(-c2ccccc2OCCCCN2CCCCCC2)cc1	-41	0	0	148*	-8
FC(F)Oc1ccc(/C=N/c2c(-c3ccc(OC(F)F)cc3)nc3n2CCS3)cc1	35*	0	0	-8	-9
CN(C)C(CNC(=O)c1ccc(-c2ccccc2)cc1)c1ccccc1 (stereo unspecified)	0	0	0	31*	-19
O=C(CSC1=NCCN1)Nc1cccc(C(F)(F)F)c1	-21	1	-2	75*	-13
CCOC(=O)c1ccc(NC(=O)Cn2c(=O)cc(C(F)(F)F)c3c(C)nn(C)c32)cc1	-4	-2	.	.	.
O=C(CN1CCN(c2ccc(O)cc2)CC1)N1CCc2ccccc21	-25	0	9	40*	-4
COc1cccc(NC(=O)/C=C/c2ccccc2[N+](=O)[O-])c1	-21	-1	0	-5	-28
Cc1nn(C)c(C)c1NC(=S)Nc1ccc(S(=O)(=O)Nc2ncccn2)cc1	1	1	0	31*	-3
CCOC(=O)c1ccc2[nH]c3c(c2c1)CN(C)CC3	1	0	-4	16	-10
CC(c1n[nH]c(=S)n1-c1ccccc1)N1CCCCC1 (stereo unspecified)	-7	1	2	71*	2
